This is a sample that favours compounds with a hit; in the whole collection about 1.8% have one here.
VLA-4 inh: inhibition in a human VLA-4 binding assay; P13612; VLA-4 expressing cells, ligand binding flow cytometry; inhibition, % (about 7 µM as worked out from the volumes in the protocol); hit rate 0.2% among 330,000; AID 2557; in the data active means inhibition above about 50%
CendR NRP1 mod: NRP-1/CendR interaction modulation | hit rate 0.85% among 360,000 | O14786 | FAM-RPARPAR peptide binding to NRP-1, fluorescence polarization | inhibition, % at 25 µM;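 active means inhibition or corrected inhibition above about 18%, plus a signal ratio from 0.5 to 1.5, limit read from the data, passing the limit was not always enough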
beta cell repl: inducers of beta-cell replication in MIN6 cells. MIN6 cells proliferation, ATPlite luminescence, 48 h; cells starved in 0.2% serum; 100% = growth in 10% serum. hit rate 0.29% among 330,000. proliferation, % at 10 µM. AID 2380;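 active means compounds whose signal lies at least 3.5 SD above the mean of all wells on their plate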;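 further: 0% = DMSO-treated cells in low-serum medium and 100% = 10% serum control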
A3A deaminase: human APOBEC3A DNA deaminase inhibition. recombinant A3A, FAM/TAMRA ssDNA deamination fluorescence. inhibition, % at 20 µM. hit rate 0.41% among 330,000;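 active means at least 40% inhibition at 20 µM here, with at most 30% in a related deaminase screen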;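 further: plate controls were A3A with DMSO for no effect and wells lacking A3A enzyme for full effect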
Target sequence (P31941 whole entry, looked up): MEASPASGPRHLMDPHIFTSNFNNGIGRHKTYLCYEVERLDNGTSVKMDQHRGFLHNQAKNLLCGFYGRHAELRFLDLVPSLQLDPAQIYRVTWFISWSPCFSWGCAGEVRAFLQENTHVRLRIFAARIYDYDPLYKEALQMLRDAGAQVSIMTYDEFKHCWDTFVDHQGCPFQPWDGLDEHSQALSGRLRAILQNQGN
APOBEC3G inh: APOBEC3G (human) deaminase inhibition | AID 493012 | recombinant A3G, ssDNA deamination FAM/TAMRA fluorescence | Q9HC16 | hit rate 0.28% among 330,000 | inhibition, % at 20 µM;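 active means inhibition of at least 40% at 20 µM, with no more than 30% in the related APOBEC3A deaminase screen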;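 further: plate controls were DMSO wells with A3G for no effect and wells lacking A3G enzyme for full effect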
Target sequence (Q9HC16 whole entry, looked up): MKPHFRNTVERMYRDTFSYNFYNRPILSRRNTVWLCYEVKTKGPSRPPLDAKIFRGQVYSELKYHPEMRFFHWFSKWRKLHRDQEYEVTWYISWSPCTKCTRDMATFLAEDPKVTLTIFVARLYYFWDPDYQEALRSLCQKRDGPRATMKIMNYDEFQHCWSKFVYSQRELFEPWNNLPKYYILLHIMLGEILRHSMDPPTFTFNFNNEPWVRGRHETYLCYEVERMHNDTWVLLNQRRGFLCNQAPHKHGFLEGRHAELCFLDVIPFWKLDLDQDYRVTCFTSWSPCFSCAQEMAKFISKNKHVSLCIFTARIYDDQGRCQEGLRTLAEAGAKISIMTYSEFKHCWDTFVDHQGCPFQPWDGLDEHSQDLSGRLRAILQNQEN
Active calls of the source: *; · = no result given; ! = repeats disagree.

SMILES	VLA-4 inh	CendR NRP1 mod	beta cell repl	A3A deaminase	APOBEC3G inh
COc1ccc(NC(=O)CN2C(=O)c3ccccc3S2(=O)=O)cc1S(=O)(=O)N1CCOCC1	·	10	-1	31	1
Cc1cccc(C(=O)OCC(=O)Nc2c(C)n(C)n(-c3ccccc3)c2=O)c1	15	19*	3	0	-4
Cc1cccn2c(NC(=O)c3ccccc3F)c(-c3ccccc3)nc12	0	-3	-3	-3	-6
COc1cccc2cc(-c3nc4ccccc4o3)c(=O)oc12	-12	30*	-1	2	-1
O=S(=O)(Nc1ccc(Br)cc1)c1cccc(NS(=O)(=O)c2cccs2)c1	·	21*	·	·	·
CC(C)CCNC(=O)C1CCN(c2nnc(-n3cccc3)s2)CC1	-4	13	-2	0	-1
COC(=O)Cc1ccc(NC(=S)NCCSc2ccc(C)cc2)cc1	-1	29*	-6	-2	-3
O=C(Nc1cc(Cl)ccc1-n1cncn1)c1ccc([N+](=O)[O-])s1	-115	-28	-7	17	3
Cc1ccc(C(c2c(C)nn(-c3ccccc3)c2N)c2c(C)nn(-c3ccccc3)c2N)cc1	-6	30*	0	-6	-6
C/C(=N\NC(=S)NCCc1ccccc1)c1cccs1	13	28*	-2	-3	-2
COc1cc2c(cc1OC)-c1n[nH]c(=S)n1C(C)(C)C2	26	-3	-1	-6	48*
O=C(O)c1nn(-c2ccc(Cl)cc2)ccc1=O	5	19*	1	3	3
CCc1ccc(NC(=S)NC2CC3CCC(C2)N3Cc2ccco2)cc1 (centres undefined)	-11	-8	-3	-4	-5
Cc1oc2ccc(O)cc2c1C(=O)OC(C)C	13	11	-2	0	-7
Cc1cc(C)nc(NS(=O)(=O)c2ccc(NC(=O)c3nn(-c4ccccc4)ccc3=O)cc2)n1	-4	7	-4	-29	10
CCN(CC)C(=O)c1ncn2c1c(=O)[nH]c1ccccc12	·	-6	·	·	·
O=C(/C=C/c1ccc(F)cc1)c1cc(Br)ccc1O	-4	-8	-6	0	0
O=C(Nc1ccc2c(c1)OCO2)c1ccc2sc([C@@H]3O[C@H](CO)[C@@H](O)[C@H]3O)nc2c1	·	6	·	·	·
COc1ccc(CN2CCNC(=O)C2CC(=O)NCC2CCOCC2)cc1C (centres undefined)	·	-2	-1	-1	1
CC(C)(C)NC(=O)C(c1ccc(O)cc1)N(C(=O)CCC(=O)Nc1nccs1)c1ccccc1F (centres undefined)	-14	29*	-2	2	5
COc1ccc(C(O)c2nc(-c3ccc4ccccc4c3)cs2)cc1 (centres undefined)	·	33*	·	·	·
Cc1ccccc1-c1cccc([C@@H]2C[C@H]3[C@H](CON3C)CN2C(=O)CCc2ccccc2)c1	·	-1	·	·	·
Cc1cc(C(=O)N2CCC(CO)(Cc3cccc(C(F)(F)F)c3)CC2)n[nH]1	8	6	6	0	-3
Cc1ccc(-c2cc([C@H]3[C@@H]4C=CCC[C@@]4(C)C(=O)N3Cc3ccccc3)ccc2F)cc1	34	6	-8	-2	-2
Cc1nc(C)c(N)c(=O)[nH]1	5	24*	-1	-2	-7
SMILES	VLA-4 inh	CendR NRP1 mod	beta cell repl	A3A deaminase	APOBEC3G inh
O=C(CCN1C(=O)NC2(CCCC2)C1=O)Nc1cccc(S(=O)(=O)N2CCOCC2)c1	2	-1	-1	-3	-6
NNc1ccc([N+](=O)[O-])c2[nH][nH]c(=O)c12	·	29*	·	·	·
NC(=O)C1CCN(C(=O)CCC(=O)c2ccc(F)cc2)CC1	5	0	4	-1	-4
O=C(Nc1cccc(F)c1)NC1(C(=O)N2CCC(O)CC2)CCCCC1	0	24*	1	-3	-4
Cc1cc(C)c(C(=O)COC(=O)Cn2c(C)csc2=O)cc1C	-15	3	0	-5	-8
COCCCn1c(SCC(=O)NC2CCCC2)nnc1-c1cccs1	-3	-7	-2	-4	-11
c1ccc2c(c1)CC(N1CCCCC1)c1ccccc1S2 (centres undefined)	-2	41*	-4	4	8
Cc1ccc(C(=O)c2cc([N+](=O)[O-])ccc2N2CCCCC2)cc1C	8	-2	-6	-1	-2
Cc1n[nH]c(=O)n1-c1ccc(C(C)(C)C)cc1	-5	21*	-3	-2	-5
COc1ccc(OC)c(S(=O)(=O)N(C)CC(=O)Nc2ccc3c(c2)OCO3)c1	9	32*	-3	3	-6
CCOC(=O)[C@H](O)[C@@H](O)c1cccc([C@H](O)[C@@H](O)C(=O)OCC)c1	-4	24*	-7	1	-1
COc1cc(OC)cc(C(=O)Nc2ccccc2S(=O)(=O)N2CCCC2OC(C)=O)c1 (centres undefined)	7	18*	8	1	-3
CCCN1Cc2cccc(C(N)=O)c2C1=O	10	49*	-1	-4	-8
COc1ccc(/C=N/NC(=O)c2nn(-c3ccc(Cl)cc3)c(=O)c3c(N)scc23)cc1	0	30*	-3	-4	5
COc1ccccc1NC(=O)C(C)OC(=O)CCNS(=O)(=O)c1cccc(C(F)(F)F)c1 (centres undefined)	13	7	-3	-4	-7
CCOc1ccc(N(CC(=O)Nc2c(C)n(C)n(-c3ccccc3)c2=O)S(=O)(=O)c2ccc(F)cc2)cc1	3	-2	1	-5	-2
Cc1cc(NC(=O)CCC(=O)N(c2ccccc2)C(C(=O)NC2CCCC2)c2cccs2)no1 (centres undefined)	12	20*	-1	0	-4
Cn1cc(C(=O)c2ccc(Cl)cc2Cl)cc1C(=O)N/N=C(\N)COc1ccccc1	3	36*	-3	-4	-5
COc1cc(NS(=O)(=O)c2ccc(C)c(C)c2)c(OC)cc1Cl	-7	27*	-3	8	-2
c1ccc(C2CC(c3ccccc3)n3c(nc4ccccc43)N2)cc1 (centres undefined)	11	24*	0	1	-3
C/C=C(/C)C(=O)O[C@@H]1c2cc(OC)c(OC)c(OC)c2-c2c(cc3c(c2OC)OCO3)C[C@H](C)[C@]1(C)O	23	28*	0	1	11
CN1C(C(=O)NCc2cccc(C(F)(F)F)c2)CC2Cn3c(nc4cc5ccccc5cc43)C21 (centres undefined)	-17	-5	-1	3	0

Screening data from PubChem BioAssay.
